Experimental data as given in PMC11574364.

How the values were obtained:
Assay in all cases: protein domain microarray probed with biotinylated miRNA; Domain array: 20 mM Tris-HCl pH 7.4, 200 mM KCl, 0.2 mM EDTA, 0.05% NP40, 2 ug/ul heparin, overnight 4 C. ORF array: PBS pH 7.0 with RNase inhibitor, 100 ng RNA; high values mean tight binding
Settings in all cases: ssRNA
VIGILIN(1-5) = VIGILIN(1-5) (Homo sapiens, UniProt Q00341)
RBMX = RBMX (Homo sapiens, UniProt P38159)
NFAT90(2)/ILF3 = target: T1, NFAT90(2)/ILF3 (Homo sapiens, UniProt Q12906)
T1 sequence: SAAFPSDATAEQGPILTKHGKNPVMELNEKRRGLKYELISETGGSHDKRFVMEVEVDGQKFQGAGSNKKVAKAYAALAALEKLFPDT

IGF2BP3(1-2) = IGF2BP3(1-2) (Homo sapiens, UniProt O00425)
STAU2(1-2) = target: T2, STAU2(1-2) (Homo sapiens, UniProt Q9NUL3)
T2 chain: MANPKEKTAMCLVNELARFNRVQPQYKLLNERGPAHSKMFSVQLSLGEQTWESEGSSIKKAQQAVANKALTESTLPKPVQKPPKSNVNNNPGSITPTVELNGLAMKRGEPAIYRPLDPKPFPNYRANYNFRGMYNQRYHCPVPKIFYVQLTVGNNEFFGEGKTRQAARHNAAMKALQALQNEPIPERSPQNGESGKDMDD

RBM24 = target: T3, RBM24 (Homo sapiens, UniProt Q9BX46)
T3 sequence: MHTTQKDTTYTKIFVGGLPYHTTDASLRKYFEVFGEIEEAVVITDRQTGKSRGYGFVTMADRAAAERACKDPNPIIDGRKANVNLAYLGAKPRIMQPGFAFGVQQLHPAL

TNRC4(3) = TNRC4(3) (Homo sapiens, UniProt Q5SZQ8)
YTHDF2 = target: T4, YTHDF2 (Homo sapiens, UniProt Q9Y5A9)
T4 sequence: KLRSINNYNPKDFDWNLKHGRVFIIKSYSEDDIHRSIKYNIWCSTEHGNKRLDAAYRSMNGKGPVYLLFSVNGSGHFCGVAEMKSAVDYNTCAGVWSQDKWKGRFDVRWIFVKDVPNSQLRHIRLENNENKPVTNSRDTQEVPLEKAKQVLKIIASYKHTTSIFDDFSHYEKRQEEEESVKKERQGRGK

RBM44 = target: T5, RBM44 (Homo sapiens, UniProt Q6ZP01)
T5 sequence: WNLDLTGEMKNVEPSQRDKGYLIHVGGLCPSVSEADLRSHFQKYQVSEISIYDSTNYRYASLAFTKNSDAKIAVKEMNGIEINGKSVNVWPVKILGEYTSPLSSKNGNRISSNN

RBM7 = target: T6, RBM7 (Homo sapiens, UniProt Q9Y580)
T6 sequence: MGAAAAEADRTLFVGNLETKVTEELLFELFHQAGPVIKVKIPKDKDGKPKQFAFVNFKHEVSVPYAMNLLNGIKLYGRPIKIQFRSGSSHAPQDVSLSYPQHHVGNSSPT

RBM12B(4) = target: T7, RBM12B(4) (Homo sapiens, UniProt Q8IXT5)
T7 sequence: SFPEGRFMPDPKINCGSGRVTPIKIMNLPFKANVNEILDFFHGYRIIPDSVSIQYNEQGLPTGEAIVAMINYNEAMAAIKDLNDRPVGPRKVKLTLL

RED1(1)/ADARB1 = RED1(1)/ADARB1 (Homo sapiens, UniProt P78563)
KHDRBS1 = KHDRBS1 (Homo sapiens, UniProt Q07666)
RBM3 = RBM3 (Homo sapiens, UniProt P98179)
YTHDF3 = target: T8, YTHDF3 (Homo sapiens, UniProt Q7Z739)
T8 sequence: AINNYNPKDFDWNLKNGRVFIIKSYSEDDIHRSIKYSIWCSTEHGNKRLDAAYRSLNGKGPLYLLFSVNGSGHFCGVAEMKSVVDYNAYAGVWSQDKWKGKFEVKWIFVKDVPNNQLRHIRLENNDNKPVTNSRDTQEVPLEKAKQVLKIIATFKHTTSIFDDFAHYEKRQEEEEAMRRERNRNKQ

NOVA2(1-2) = target: T9, NOVA2(1-2) (Homo sapiens, UniProt Q9UNW9)
T9 sequence: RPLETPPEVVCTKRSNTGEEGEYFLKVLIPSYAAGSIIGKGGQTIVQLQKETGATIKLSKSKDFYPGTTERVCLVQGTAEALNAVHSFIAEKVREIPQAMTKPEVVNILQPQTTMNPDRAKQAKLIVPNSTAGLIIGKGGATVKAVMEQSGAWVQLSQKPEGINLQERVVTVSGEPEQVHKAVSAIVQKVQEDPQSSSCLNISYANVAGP

SFRS4 = target: T10, SFRS4 (Homo sapiens, UniProt Q08170)
T10 sequence: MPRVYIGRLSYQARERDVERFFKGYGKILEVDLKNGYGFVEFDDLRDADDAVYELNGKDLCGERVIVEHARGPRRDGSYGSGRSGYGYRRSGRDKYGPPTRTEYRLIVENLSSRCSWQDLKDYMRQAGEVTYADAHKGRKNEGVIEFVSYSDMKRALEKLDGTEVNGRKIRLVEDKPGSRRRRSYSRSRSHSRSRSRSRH

DUS2L = target: T11, DUS2L (Homo sapiens, UniProt Q9NX74)
T11 sequence: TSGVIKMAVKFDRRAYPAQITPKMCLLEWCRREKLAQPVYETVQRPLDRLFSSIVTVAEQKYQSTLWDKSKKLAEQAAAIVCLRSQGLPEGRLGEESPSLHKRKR

RNPC2 = target: T12, RNPC2 (Homo sapiens, UniProt Q14498)
T12 sequence: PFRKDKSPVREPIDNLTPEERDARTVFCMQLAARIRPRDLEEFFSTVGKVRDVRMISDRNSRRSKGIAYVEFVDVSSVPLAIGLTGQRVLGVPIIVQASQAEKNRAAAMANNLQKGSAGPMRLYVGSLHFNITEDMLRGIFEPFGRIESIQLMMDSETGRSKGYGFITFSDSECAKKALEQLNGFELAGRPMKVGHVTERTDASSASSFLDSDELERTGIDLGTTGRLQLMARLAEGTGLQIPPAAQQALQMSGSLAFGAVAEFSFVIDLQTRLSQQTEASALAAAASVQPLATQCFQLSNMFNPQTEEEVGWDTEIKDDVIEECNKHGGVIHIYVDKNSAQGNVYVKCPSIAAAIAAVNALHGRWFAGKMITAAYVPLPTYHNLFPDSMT

SON = target: T13, SON (Homo sapiens, UniProt P18583)
T13 sequence: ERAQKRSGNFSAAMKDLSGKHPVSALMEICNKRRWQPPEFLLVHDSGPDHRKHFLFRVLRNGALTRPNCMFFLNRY

Sequence of KHDRBS1 (Q07666 85-210): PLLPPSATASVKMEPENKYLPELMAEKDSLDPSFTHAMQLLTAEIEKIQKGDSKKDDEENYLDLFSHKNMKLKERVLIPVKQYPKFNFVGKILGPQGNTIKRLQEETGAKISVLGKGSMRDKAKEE
Sequence of RBMX (P38159 1-110): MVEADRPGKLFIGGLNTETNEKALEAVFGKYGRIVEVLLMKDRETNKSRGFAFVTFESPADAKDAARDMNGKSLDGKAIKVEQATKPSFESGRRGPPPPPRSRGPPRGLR
Sequence of IGF2BP3(1-2) (O00425 178-364): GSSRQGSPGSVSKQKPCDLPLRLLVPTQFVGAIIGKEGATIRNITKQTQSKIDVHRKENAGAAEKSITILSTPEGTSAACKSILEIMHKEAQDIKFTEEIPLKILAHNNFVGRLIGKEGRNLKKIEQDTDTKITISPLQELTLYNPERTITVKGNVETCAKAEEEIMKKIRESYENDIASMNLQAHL
Sequence of RBM3 (P98179 1-110): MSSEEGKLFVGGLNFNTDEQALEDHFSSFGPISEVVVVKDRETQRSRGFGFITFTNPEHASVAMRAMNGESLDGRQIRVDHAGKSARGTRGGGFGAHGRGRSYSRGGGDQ
Sequence of TNRC4(3) (Q5SZQ8 351-465): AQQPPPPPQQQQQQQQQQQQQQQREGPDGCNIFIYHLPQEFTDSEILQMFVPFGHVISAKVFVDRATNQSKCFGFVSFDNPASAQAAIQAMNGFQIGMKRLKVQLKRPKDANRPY
Sequence of VIGILIN(1-5) (Q00341 138-534): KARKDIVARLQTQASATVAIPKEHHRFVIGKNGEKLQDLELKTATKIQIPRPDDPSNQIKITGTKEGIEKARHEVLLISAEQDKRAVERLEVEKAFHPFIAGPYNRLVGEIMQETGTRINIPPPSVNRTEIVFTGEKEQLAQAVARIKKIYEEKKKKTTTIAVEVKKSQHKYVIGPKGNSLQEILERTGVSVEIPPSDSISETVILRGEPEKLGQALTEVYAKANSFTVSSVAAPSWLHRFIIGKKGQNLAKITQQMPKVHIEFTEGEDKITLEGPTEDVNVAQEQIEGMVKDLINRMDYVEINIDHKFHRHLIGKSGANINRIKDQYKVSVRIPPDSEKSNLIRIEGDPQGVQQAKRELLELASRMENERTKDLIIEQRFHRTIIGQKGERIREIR

CAGUGCAAUGAUGAAAGGGCAU
binding signal (VIGILIN(1-5)): 156 ± 8.85 fluorescence intensity | binding signal (RBMX): 686 ± 37.1 fluorescence intensity | binding signal (NFAT90(2)/ILF3): 23 ± 0.905 fluorescence intensity | binding signal (IGF2BP3(1-2)): 43.1 ± 3.58 fluorescence intensity | binding signal (STAU2(1-2)): 39.2 ± 1.2 fluorescence intensity | binding signal (RBM24): 1450 ± 56.8 fluorescence intensity | binding signal (TNRC4(3)): 85.6 ± 1 fluorescence intensity | binding signal (YTHDF2): 30.8 ± 0.523 fluorescence intensity | binding signal (RBM44): 21.2 ± 0.735 fluorescence intensity | binding signal (RBM7): 34 ± 2.81 fluorescence intensity | binding signal (RBM12B(4)): 38.8 ± 4.95 fluorescence intensity | binding signal (RED1(1)/ADARB1): 67.57 ± 0.354 fluorescence intensity | binding signal (KHDRBS1): 25.1 ± 9.81 fluorescence intensity | binding signal (RBM3): 1390 ± 40.6 fluorescence intensity | binding signal (YTHDF3): 52.8 ± 5.03 fluorescence intensity | binding signal (NOVA2(1-2)): 71.4 ± 9.69 fluorescence intensity | binding signal (SFRS4): 236 ± 1.78 fluorescence intensity

UAGCUUAUCAGACUGAUGUUGA
binding signal (VIGILIN(1-5)): 20.4 ± 2.57 fluorescence intensity | binding signal (RBMX): 71.4 ± 18 fluorescence intensity | binding signal (STAU2(1-2)): 20.4 ± 2.26 fluorescence intensity | binding signal (RBM24): 1720 ± 109 fluorescence intensity | binding signal (TNRC4(3)): 25 ± 0.665 fluorescence intensity | binding signal (RBM3): 409 ± 132 fluorescence intensity

AGAGGUAGUAGGUUGCAUAGUU
binding signal (VIGILIN(1-5)): 173 ± 11.1 fluorescence intensity | binding signal (RBMX): 963 ± 66.7 fluorescence intensity | binding signal (DUS2L): 25.82 ± 0.0919 fluorescence intensity | binding signal (NFAT90(2)/ILF3): 21.9 ± 1.63 fluorescence intensity | binding signal (IGF2BP3(1-2)): 44.2 ± 2.91 fluorescence intensity | binding signal (STAU2(1-2)): 53.6 ± 0.792 fluorescence intensity | binding signal (RBM24): 1891 ± 18.8 fluorescence intensity | binding signal (TNRC4(3)): 191 ± 21.4 fluorescence intensity | binding signal (YTHDF2): 38.4 ± 3.27 fluorescence intensity | binding signal (RBM7): 36.3 ± 3 fluorescence intensity | binding signal (RNPC2): 27 ± 3 fluorescence intensity | binding signal (RBM12B(4)): 23.2 ± 2.64 fluorescence intensity | binding signal (RED1(1)/ADARB1): 152 ± 6.66 fluorescence intensity | binding signal (SON): 20.1 ± 1.45 fluorescence intensity | binding signal (KHDRBS1): 21.6 ± 3.36 fluorescence intensity | binding signal (RBM3): 2295 ± 10 fluorescence intensity | binding signal (YTHDF3): 60.7 ± 7.12 fluorescence intensity | binding signal (NOVA2(1-2)): 151 ± 5.8 fluorescence intensity | binding signal (SFRS4): 238 ± 11.7 fluorescence intensity

UGAGGUAGUAGGUUGUAUGGUU
binding signal (VIGILIN(1-5)): 454 ± 17.2 fluorescence intensity | binding signal (RBMX): 571 ± 25 fluorescence intensity | binding signal (DUS2L): 47.2 ± 5.46 fluorescence intensity | binding signal (NFAT90(2)/ILF3): 27.3 ± 2.02 fluorescence intensity | binding signal (IGF2BP3(1-2)): 34.3 ± 8.59 fluorescence intensity | binding signal (STAU2(1-2)): 74.1 ± 4.8 fluorescence intensity | binding signal (RBM24): 1340 ± 23.1 fluorescence intensity | binding signal (TNRC4(3)): 333 ± 23.4 fluorescence intensity | binding signal (YTHDF2): 72.2 ± 12.5 fluorescence intensity | binding signal (RBM44): 24.5 ± 2.6 fluorescence intensity | binding signal (RBM7): 45.27 ± 0.0778 fluorescence intensity | binding signal (RNPC2): 43.3 ± 11.8 fluorescence intensity | binding signal (RBM12B(4)): 62 ± 3.02 fluorescence intensity | binding signal (RED1(1)/ADARB1): 151 ± 4.54 fluorescence intensity | binding signal (SON): 23.9 ± 4.74 fluorescence intensity | binding signal (KHDRBS1): 25.6 ± 0.417 fluorescence intensity | binding signal (RBM3): 1642 ± 12.9 fluorescence intensity | binding signal (YTHDF3): 117 ± 1.29 fluorescence intensity | binding signal (NOVA2(1-2)): 26.8 ± 4.61 fluorescence intensity | binding signal (SFRS4): 206 ± 51.4 fluorescence intensity

UGAGGUAGUAGGUUGUGUGGUU
binding signal (VIGILIN(1-5)): 622 ± 17.6 fluorescence intensity | binding signal (RBMX): 721 ± 26 fluorescence intensity | binding signal (DUS2L): 76.1 ± 2.55 fluorescence intensity | binding signal (NFAT90(2)/ILF3): 45.6 ± 4.09 fluorescence intensity | binding signal (IGF2BP3(1-2)): 61.2 ± 7.31 fluorescence intensity | binding signal (STAU2(1-2)): 148.7 ± 0.905 fluorescence intensity | binding signal (RBM24): 1780 ± 28.1 fluorescence intensity | binding signal (TNRC4(3)): 324 ± 34.8 fluorescence intensity | binding signal (YTHDF2): 90.3 ± 14.1 fluorescence intensity | binding signal (RBM7): 50.2 ± 0.997 fluorescence intensity | binding signal (RNPC2): 80.9 ± 8.52 fluorescence intensity | binding signal (RBM12B(4)): 50.1 ± 2.09 fluorescence intensity | binding signal (RED1(1)/ADARB1): 230 ± 23.8 fluorescence intensity | binding signal (SON): 24.3 ± 4.36 fluorescence intensity | binding signal (KHDRBS1): 28.3 ± 5.26 fluorescence intensity | binding signal (RBM3): 1550 ± 33.7 fluorescence intensity | binding signal (YTHDF3): 129 ± 9.2 fluorescence intensity | binding signal (NOVA2(1-2)): 40.2 ± 2.14 fluorescence intensity | binding signal (SFRS4): 339 ± 8.46 fluorescence intensity

UGAGGUAGUAGGUUGUAUAGUU
binding signal (VIGILIN(1-5)): 86.5 ± 26.5 fluorescence intensity | binding signal (RBMX): 216 ± 27.7 fluorescence intensity | binding signal (IGF2BP3(1-2)): 21.2 ± 1.65 fluorescence intensity | binding signal (RBM24): 596 ± 24 fluorescence intensity | binding signal (TNRC4(3)): 69.3 ± 14.8 fluorescence intensity | binding signal (RBM44): 20.7 ± 0.276 fluorescence intensity | binding signal (RBM7): 22.1 ± 0.665 fluorescence intensity | binding signal (RED1(1)/ADARB1): 40.73 ± 0.318 fluorescence intensity | binding signal (KHDRBS1): 22.6 ± 1.88 fluorescence intensity | binding signal (RBM3): 669 ± 18.7 fluorescence intensity | binding signal (YTHDF3): 30 ± 0.891 fluorescence intensity | binding signal (SFRS4): 20.4 ± 3.62 fluorescence intensity
